Bioassay records as filed in PubChem.
Pf Dd2 inh: qHTS Primary assay for Inhibitors of Plasmodium falciparum Dd2 growth in vitro; 120,000 compounds, 4.3% hits; P. falciparum Dd2 growth, SYBR Green, 72 h; Potency, µM (top dose mostly 28.9 µM), for inactives: at the top dose activity, negative = inhibition, most hits filed as inhibitors; AID 1347417, 2020; active means well fitted inhibition curve with a large enough effect;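 further: plate controls were DMSO vehicle for no effect and reference drug for full effect; nearly all actives have a fitted effect of over 65% in size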
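Infected erythrocytes (Dd2, 0.3% parasitemia, 2.5% hematocrit final) are added to compound in RPMI-1640/Albumax II medium, grown 72 h at 37C in low oxygen, then lysed with saponin/Triton-X containing SYBR Green and read by fluorescence.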
Starred values were filed as active, the others as inactive; [ ] = dose if it differs, or a comment. This is one part of a sample in which hits are shown more often than they occur. Potency means the concentration at half of the fitted maximal effect.

What do the screens show for `C[C@H](O)c1onc(-c2ccc(F)cc2)c1C(=O)N1CCCCC1`?
Pf Dd2 inh: -11%[44.1 µM]

How did COc1cc(CNCCc2ccc(Cl)cc2)ccc1OCC(O)CN1CCOCC1 (configuration not stated) do in these assays?
Pf Dd2 inh: 11µM*

Results for Cc1ccc(S(=O)(=O)c2nnn3c2nc(NC(C)c2ccccc2)c2sccc23)cc1 (configuration not stated) ?
Pf Dd2 inh: 10µM*

Results for COc1cccc(CC(=O)N2CCC3(CC2)OC(=O)N(Cc2ncccn2)C3(C)c2ccccc2)c1 (configuration not stated) ?
Pf Dd2 inh: -4%

What do the screens show for `CN(Cc1ccccc1)Cc1cn([C@H]2CO[C@H]3[C@@H]2OC[C@@H]3NC(=O)NC2CCCCC2)nn1`?
Pf Dd2 inh: inactive

How did COc1ccc(NC(=O)CC2Nc3ccccc3NC2=O)cc1 (configuration not stated) do in these assays?
Pf Dd2 inh: -27%

How did Cc1ccc(NC(=O)N2CCC3(CC2)C(=O)N(CC(=O)N2CCCC2)CN3c2ccccc2)cc1 do in these assays?
Pf Dd2 inh: 7.1µM*

How did COc1ccc(C(=O)Nc2ccc3nc4c(c(Nc5ccc(OC)c(OC)c5)c3c2)CCCC4)c(OC)c1 do in these assays?
Pf Dd2 inh: -8%

Results for CCCNC(=O)CCc1ccc2c(c1)CN(C(=O)C1CC1)CCO2 ?
Pf Dd2 inh: 1%

What do the screens show for `COc1ccc(-c2ccc3c(c2)C(=O)N2CCN(C(=O)COc4ccccc4)C[C@@H]2C(=O)N3)cc1`?
Pf Dd2 inh: inactive

How did CCOc1ccccc1NC(=O)C1=C(C)Nc2ncnn2C1c1cccs1 (configuration not stated) do in these assays?
Pf Dd2 inh: 1%

How did COc1ccc(-c2noc(C(=O)O)c2[C@@H](C)NC(=O)c2cnccn2)cc1 do in these assays?
Pf Dd2 inh: 17%[44.1 µM]

How did CN1C(=O)c2ccccc2Sc2ccc(NC(=O)COc3ccc(F)cc3)cc21 do in these assays?
Pf Dd2 inh: 0%

Results for CCN(CC)c1cc(CCC(=O)NCCN2CCCCCC2)ccn1 ?
Pf Dd2 inh: 3.5µM*

What do the screens show for `CCN(Cc1cccc2cnccc12)CC1CCCN(CCc2cccc(F)c2)C1` (configuration not stated)?
Pf Dd2 inh: 2.2µM*

How did Clc1ccc(Nc2nc(-c3ccccc3)c3cc(Cl)ccc3n2)cc1 do in these assays?
Pf Dd2 inh: inactive

What do the screens show for `O=C1CCN(C(=O)C2CCN(S(=O)(=O)c3cccc(F)c3)CC2)CCCCCCN1`?
Pf Dd2 inh: inactive

How did Cc1ccc(-n2nc(C)c([C@@H]3C=C[C@@H](NC(=O)CC(C)(C)CC(=O)O)C3)c2C)cc1Cl do in these assays?
Pf Dd2 inh: inactive

What do the screens show for `N#Cc1ccc(CN2CCC3(CC2)CC(=O)Nc2ccccc2O3)cc1`?
Pf Dd2 inh: inactive

What do the screens show for `O=C(NC1CCN(Cc2ccccc2)CC1)C1CCc2ncc(-c3ccsc3)n2C1` (configuration not stated)?
Pf Dd2 inh: 8.9µM*

Results for COCC(=O)N1C[C@@H]2C[C@H]1C(=O)N(Cc1ccc(OC(F)(F)F)cc1)c1ccccc1O2 ?
Pf Dd2 inh: inactive

What do the screens show for `O=C1CN(C(=O)Cc2ccccc2)C(c2ccc(F)cc2)c2cc(Br)ccc2N1` (configuration not stated)?
Pf Dd2 inh: inactive

What do the screens show for `CCn1cc(CN(CCOC)Cc2cccs2)ccc1=O`?
Pf Dd2 inh: -9%

How did Cc1ccc(-c2noc([C@@H]3CCCN3C(=O)c3ccc4c(c3)OCO4)n2)cc1 do in these assays?
Pf Dd2 inh: 0%

How did CCC(CC)C(=O)NC[C@H]1O[C@@H](CC(=O)N2CCN(c3ccccn3)CC2)[C@H](O)[C@@H]1O do in these assays?
Pf Dd2 inh: -18%[44.1 µM]

Results for CCCc1noc(-c2cn(C3CCN(C(=O)c4ccc[nH]4)CC3)nn2)n1 ?
Pf Dd2 inh: inactive

Results for C=Cc1ccc(CSc2nnc(C)n3c2cc2occc23)cc1 ?
Pf Dd2 inh: -1%

How did Oc1ccc(CN2CCCCC2c2nc(CCOCC3CC3)no2)cc1 (configuration not stated) do in these assays?
Pf Dd2 inh: inactive

What do the screens show for `CCCC(=O)Nc1c(C(=O)N2CCN(c3ccccc3)CC2)oc2ccccc12`?
Pf Dd2 inh: 120%[5.79 µM]

How did Cc1c(Cl)cccc1-n1ncc(C(=O)NC2CCCCC2)c1C1CCN(C(=O)OC(C)(C)C)CC1 do in these assays?
Pf Dd2 inh: inactive

Results for COc1ccc(-c2nc3c([nH]2)CN(S(=O)(=O)N2CCCC2)CC3)cn1 ?
Pf Dd2 inh: -22%

What do the screens show for `O=C1C2CN([S+](=O)([O-])c3ccccc3)CCC2OCCN1Cc1ccccc1` (configuration not stated)?
Pf Dd2 inh: inactive

Results for O=C(Cn1nc2n(c1=O)CCCC2)N1CCN(c2ccc(F)cc2)CC1 ?
Pf Dd2 inh: 15%

How did CCOC(=O)N1CCc2c(sc(NCc3cccc(F)c3)c2C(=O)Nc2ccc(OCC)cc2)C1 do in these assays?
Pf Dd2 inh: 13µM*

Results for C[C@@H](NCC1CCCC1)c1onc(-c2ccc(Cl)cc2)c1C(=O)O ?
Pf Dd2 inh: -4%[44.1 µM]
